In PubChem BioAssay AID463254 (National Center for Advancing Translational Sciences (NCATS), 2010):
Among all 330,000 compounds or so, about 40 (0.01%) were called active. For the sample, actives were picked, then their nearest neighbours and some compounds at random. Unmarked numbers belong to inactive results. The call rests on the fitted dose curve; in most records, active means well fitted inhibition curve with a large enough effect; inconclusive means small, poorly fitted or top-dose-only effect, or effect the other way; inactive means flat fitted curve, though single readings scatter.
Potency means the concentration at half of the fitted maximal effect.
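Wherever activity change, negative = inhibition is given: plate controls were DMSO wells for no effect and full inhibition by NEM control for full effect.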

The compounds below were run against Ubiquitin carboxyl-terminal hydrolase 2 (Homo sapiens) (UniProt O75604) (assay: qHTS Assay for Inhibitors of Ubiquitin-specific Protease USP2a Using CHOP2 as the Reporter). Details: USP2 core, Ub-CHOP2 coupled fluorogenic reporter, 485/531; series mostly up to 38.3 µM; activity change, negative = inhibition: at the top concentration.
Ubiquitin carboxyl-terminal hydrolase 2 (Homo sapiens), sequence (O75604 whole entry, looked up): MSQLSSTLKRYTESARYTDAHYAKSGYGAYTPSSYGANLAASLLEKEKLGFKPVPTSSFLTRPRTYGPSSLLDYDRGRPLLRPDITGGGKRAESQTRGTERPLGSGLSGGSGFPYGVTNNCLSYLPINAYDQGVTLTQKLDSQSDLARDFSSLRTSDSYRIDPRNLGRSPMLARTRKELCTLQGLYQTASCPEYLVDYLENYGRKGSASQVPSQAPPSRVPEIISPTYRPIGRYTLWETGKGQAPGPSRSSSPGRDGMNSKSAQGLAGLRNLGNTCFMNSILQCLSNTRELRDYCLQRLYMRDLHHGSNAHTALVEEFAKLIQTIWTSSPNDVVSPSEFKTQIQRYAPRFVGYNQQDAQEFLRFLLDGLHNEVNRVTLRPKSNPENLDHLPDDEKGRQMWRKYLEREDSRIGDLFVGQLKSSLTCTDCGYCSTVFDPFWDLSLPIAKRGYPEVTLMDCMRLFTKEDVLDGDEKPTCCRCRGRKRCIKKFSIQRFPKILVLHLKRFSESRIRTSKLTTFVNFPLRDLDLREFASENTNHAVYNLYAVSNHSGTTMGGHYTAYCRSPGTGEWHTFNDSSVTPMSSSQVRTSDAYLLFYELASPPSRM
Procedure, shortened: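 USP2 core (10nM final) preincubated 30min RT with compound in 20mM Tris-HCl pH 8.0, 2mM CaCl2, 2mM beta-mercaptoethanol, 0.05% CHAPS; 25nM Ub-CHOP2 plus 25nM reporter substrate added, fluorescence (Ex485/Em531) read after 60min.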
In the case of `CC(C)[C@@H]1NC(=O)c2cc([N+](=O)[O-])cc(I)c2NCCC[C@@H](C(=O)NC(CC(=O)O)C(N)=O)NC(=O)[C@H](CO)NC1=O` (stereo partly drawn), the “activity change, negative = inhibition” value is reported as -0.832%.
With `CCCCN(Cc1ccccc1)C(=O)C1CCN(Cc2sccc2C)CC1` the “activity change, negative = inhibition” value was 1.08%.
`O=C(Nc1cccc(Cl)c1)c1cncn1-c1ccc(F)cc1` was tested, and the “activity change, negative = inhibition” value was -13.3%.
For `CCOC(=O)c1sc(NC(=O)CSc2nc3c(c(=O)n2-c2ccccc2)SCC3)c(C(=O)OCC)c1C`, the “activity change, negative = inhibition” value was -0.841%.
With `COc1ccc(Nc2ncc(C(=O)N3CCN(c4ccccc4OC)CC3)c3ccccc23)cc1` the “activity change, negative = inhibition” value was -0.293%.
For `COc1ccc(CS(=O)/C(Cl)=C(/Cl)C(=O)Nc2ccc(OC)nc2)cc1` (stereo not drawn), the “activity change, negative = inhibition” value was 0.612%.
For `O=S(=O)(NC1CCN(S(=O)(=O)c2ccc3c(c2)OCCO3)CC1)c1c(F)cccc1F`, the “activity change, negative = inhibition” value was 4.79%.
For `COc1ccc(Cl)cc1N(CC(=O)N1CCCCC1)S(C)(=O)=O`, the “activity change, negative = inhibition” value was 0.482%.
In the case of `CCn1cc(C(=O)NCc2ccc(OC)cc2OC)c(=O)c2ccc(C)nc21`, the “activity change, negative = inhibition” value is reported as 2.65%.
For `C=CC(COCc1ccccc1)N(Cc1ccccc1)S(=O)(=O)c1ccccc1Br` (stereo not drawn), the “activity change, negative = inhibition” value was 0.383%.
`CCC(C)[C@@H](C(=O)N1CCNCC1)n1cc(CCCCN)nn1` (stereo partly drawn) was tested, and the “activity change, negative = inhibition” value was 1.67%.
With `COC(=O)c1ccc(OC(=O)c2nn(C)cc2Cl)c(OC)c1` the “activity change, negative = inhibition” value was -0.26%.
`Cc1ccc(O)c(/C=N/NC(=O)COc2ccc3c(C)cc(=O)oc3c2)c1` was tested, and the “activity change, negative = inhibition” value was 0.0027%.
For `COCc1ccc(C(=O)NC2CC(C)(C)Cc3c2cnn3-c2ccc(C)cc2)o1` (stereo not drawn), the “activity change, negative = inhibition” value was -0.305%.
With `CC(C)CC1NC(=O)c2cc(Cl)ccc2-n2c1nc1ccccc1c2=O` (stereo not drawn) the “activity change, negative = inhibition” value was 4.7%.
In the case of `CC(=O)c1c(OCC(=O)N(C)C2CCCCC2)ccc2c(C)cc(=O)oc12`, the “activity change, negative = inhibition” value is reported as 7.53%.
In the case of `CCCCOC(=O)c1ccc(NC(c2ccc(C)cc2)P(=O)(OC)OC)cc1` (stereo not drawn), the “activity change, negative = inhibition” value is reported as -2.2%.
In the case of `COC(=O)c1ccc(COc2ccc(/C=C/C(=O)c3ccc(OC)c(CSCC(=O)O)c3)cc2OC)cc1`, the Potency is reported as 10 µM (active).
With `O=C(CCS(=O)(=O)c1ccccc1Cl)Nc1ccc(S(=O)(=O)Nc2ncccn2)cc1` the “activity change, negative = inhibition” value was 7.43%.
`Fc1ccccc1CNC(=S)Nc1ccc(Cl)cc1` was tested, and the “activity change, negative = inhibition” value was 1.75%.
For `CCOc1ccc(NS(=O)(=O)c2ccc(C(=O)NC3CCN(Cc4ccccc4)CC3)cc2)cc1`, the “activity change, negative = inhibition” value was 0.347%.
With `COc1cccc(/C=C(/CC(=O)Nc2ccc(N3CCOCC3)cc2)c2nc3ccccc3s2)c1` the “activity change, negative = inhibition” value was 0.762%.
For `CCNC(=O)c1sccc1-n1cccc1`, the “activity change, negative = inhibition” value was 2.45%.
`COc1ccc(C(=O)NCC2CCCCC2)cc1S(=O)(=O)N1CCCC1` was tested, and the “activity change, negative = inhibition” value was -1.57%.
In the case of `CCCCCN(C(=O)CCC(=O)OCC(=O)NCc1ccc(OC)cc1)c1c(N)n(CCCC)c(=O)[nH]c1=O`, the “activity change, negative = inhibition” value is reported as 0.688%.
For `COc1ccc(NC(=O)CN2C(=O)C(c3ccccc3)=NC23CCCCCC3)cc1OC`, the “activity change, negative = inhibition” value was 0.654%.
With `CC1COC2C(O1)N(S(C)(=O)=O)CCN2S(C)(=O)=O` (stereo not drawn) the “activity change, negative = inhibition” value was -1.04%.
For `COc1cccc(-c2nnc(NC(=O)c3ccc(S(=O)(=O)N(CC(C)C)CC(C)C)cc3)o2)c1`, the “activity change, negative = inhibition” value was 0.575%.
For `CSC1=NCCN1C(=O)c1ccc(S(=O)(=O)N2CCOCC2)cc1`, the “activity change, negative = inhibition” value was -11.3%.
For `CCCCN=C(N)/C(C(=O)OCC)=C(\O)c1ccc(OC)cc1`, the “activity change, negative = inhibition” value was -0.581%.
For `Cc1ccc(C(=O)Nc2nnc(C3=COCCO3)o2)cc1C`, the “activity change, negative = inhibition” value was 2.21%.
`COc1cc(N/C=C2\CC(=O)NC(C)=C2C#N)cc(OC)c1OC` was tested, and the “activity change, negative = inhibition” value was -0.207%.
For `O=C(NC(=S)Nc1cccc(-c2ccc(CO)o2)c1)c1cccs1`, the “activity change, negative = inhibition” value was -0.762%.
In the case of `O=C(NNS(=O)(=O)c1ccc(F)cc1)c1cnccn1`, the “activity change, negative = inhibition” value is reported as 2.02%.
For `Cc1cc(NS(=O)(=O)c2ccc(NC(=O)c3cccnc3)cc2)nc(C)n1`, the “activity change, negative = inhibition” value was 0.463%.
For `Cc1c([N+](=O)[O-])c(N)nn1C`, the “activity change, negative = inhibition” value was 2.13%.
In the case of `CCOC(=O)c1c(CNCc2ccccc2F)c2sc(C)cc2n1C`, the “activity change, negative = inhibition” value is reported as 3.82%.
`Cc1csc(Nc2ccc(Cl)cc2)[n+]1-c1ccc(Cl)cc1` was tested, and the “activity change, negative = inhibition” value was -0.358%.
For `CCOC(=O)c1cc(-c2ccc(Cl)s2)nc2c1c(C)nn2C`, the “activity change, negative = inhibition” value was 1.07%.
`O=C(CCc1nnc(Cc2ccc3c(c2)OCO3)o1)NCCc1ccccc1Cl` was tested, and the “activity change, negative = inhibition” value was 2.78%.
For `CC1CCc2c(nc3ncnn3c2Nc2ccc(OC(F)(F)F)cc2)C1` (stereo not drawn), the “activity change, negative = inhibition” value was 1.22%.
`Cc1ccc(NC2=C(Cl)C(=O)OC2OC(=O)c2ccccc2C)cc1` (stereo not drawn) was tested, and the “activity change, negative = inhibition” value was 0.357%.
In the case of `CC(C)c1ccc(-c2noc(C3CCCN(S(C)(=O)=O)C3)n2)cc1` (stereo not drawn), the “activity change, negative = inhibition” value is reported as -7.49%.
`CC(C)(CNC(=O)c1cc(=O)[nH]c2ccccc12)N1CCOCC1` was tested, and the “activity change, negative = inhibition” value was 4.29%.
In the case of `CN1C2CCC1/C(=C\c1ccccc1Cl)C(=O)/C2=C\c1ccccc1Cl`, the “activity change, negative = inhibition” value is reported as 0.535%.
In the case of `COc1ccc(C(CC(=O)Nc2ccc(C)cc2)NC(=O)C(F)(F)F)cc1` (stereo not drawn), the “activity change, negative = inhibition” value is reported as 6%.
For `Cc1ccc(CN2CCN(Cc3ccccc3-c3ccco3)CC2CCO)o1` (stereo not drawn), the “activity change, negative = inhibition” value was 9.71%.
For `O=C(O)c1cc2c(cc1NC(=O)c1c(F)cccc1Cl)OCCCO2`, the “activity change, negative = inhibition” value was 1.52%.
In the case of `Cc1ccc(NS(=O)(=O)c2ccc3c(c2)CC(=O)N3)cc1Cl`, the “activity change, negative = inhibition” value is reported as -3.81%.
In the case of `CCCN(CC(=O)NC(=O)NC1CCCCC1)CC(=O)Nc1cc(Cl)ccc1Cl`, the “activity change, negative = inhibition” value is reported as -8.68%.
With `Cc1cc(NC(=O)CN2CCCCC2C)nc2c1c(=O)oc1ccccc12` (stereo not drawn) the “activity change, negative = inhibition” value was 3.13%.
`Cc1sc(NC(=O)C2C3CCC(O3)C2C(=O)O)c(C(=O)OC(C)C)c1-c1ccc(Cl)cc1` (stereo not drawn) was tested, and the “activity change, negative = inhibition” value was -5.15%.
For `Cc1ccc(S(=O)(=O)Nc2nc(N)n(-c3ccccc3)n2)cc1`, the “activity change, negative = inhibition” value was 0.765%.
`CC(C)C(C)(C#N)NC(=O)CSc1nncn1-c1ccccc1` (stereo not drawn) was tested, and the “activity change, negative = inhibition” value was 1.82%.
For `Cc1ccc(-n2nc(C)c(C(=O)O)c2-n2cccc2)cc1`, the “activity change, negative = inhibition” value was 2.36%.
`CC(C)OC(=O)C(C#N)c1nc2ccccc2nc1N1CCN(Cc2ccc3c(c2)OCO3)CC1` (stereo not drawn) was tested, and the “activity change, negative = inhibition” value was 3.11%.
`COc1ccc(C2COC(=O)C2=N)c(NC(=O)c2ccccc2)c1` (stereo not drawn) was tested, and the “activity change, negative = inhibition” value was 2.76%.
For `COc1ccc(OC)c(-n2cc3c(=O)n(C)c(=O)n(C)c3c2)c1`, the “activity change, negative = inhibition” value was 3.99%.
